# Efflux pump inh – inhibitors of Candida efflux pumps in yeast, primary screen, S. cerevisiae, Nile Red, multiplex; S. cerevisiae Candida pump triplex; inhibition, % at 10 µM; 0.44% of 330,000 active;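 active = plate passing quality check with inhibition over a set limit, or well fluorescence over plate mean plus 4 SD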;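 note: Nile Red retained in pooled yeast measured as flow cytometry median fluorescence; higher means more Nile Red kept so more efflux inhibition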
# HDAC3 inhib – HDAC3 deacetylase inhibitors, primary screen, biochemical, fluorescence, cell-free homogeneous | Histone deacetylase 3 (Homo sapiens), O15379 | recombinant HDAC3, fluorogenic peptide/trypsin coupled | inhibition, % at 8.3 µM | 0.15% of 320,000 active | AID 2718, 2010; in the data active = inhibition above about 26%, passing the limit was not always enough
# NALP1 yeast inh – NALP1 inflammasome inhibitors in reconstituted yeast, colorimetric, S. cerevisiae, triplicate retest | S. cerevisiae NALP1/ASC/caspase-1 growth, X-gal OD620, 72 h | inhibition, % at 10 µM | 0.61% of 280,000 active | AID 2071, 2009; in the data active = inhibition mostly above about 24%, no sharp cut-off; inactive = mostly below about 32%
# NLRP3 yeast inh – NALP3 inflammasome inhibitors in reconstituted yeast, primary screen, luminescence, uHTS | Yeast reconstituted NLRP3/ASC/caspase-1, beta-gal luminescence, 24 h | inhibition, % at 10 µM | 0.39% of 330,000 active;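 active = inhibition of 50% or more; inactive = inhibition below 50%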
# GASC-1 inh – inhibitors of GASC-1 histone demethylase, primary screen, biochemical, fluorescence, DELFIA europium; 0.069% of 330,000 active; GST-JMJD2C(1-420) H3K9me3 demethylation; Lysine-specific demethylase 4C (Homo sapiens), Q9H3R0; inhibition, % at 2.35 µM; AID 2099, 2009;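 active = more than half of a compound's replicate wells show inhibition beyond 50%, single wells judged on their own value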;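 note: signal counts dimethyl H3K9 product captured on neutravidin plate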
# Target sequence (Q9H3R0 1-420 limits assumed): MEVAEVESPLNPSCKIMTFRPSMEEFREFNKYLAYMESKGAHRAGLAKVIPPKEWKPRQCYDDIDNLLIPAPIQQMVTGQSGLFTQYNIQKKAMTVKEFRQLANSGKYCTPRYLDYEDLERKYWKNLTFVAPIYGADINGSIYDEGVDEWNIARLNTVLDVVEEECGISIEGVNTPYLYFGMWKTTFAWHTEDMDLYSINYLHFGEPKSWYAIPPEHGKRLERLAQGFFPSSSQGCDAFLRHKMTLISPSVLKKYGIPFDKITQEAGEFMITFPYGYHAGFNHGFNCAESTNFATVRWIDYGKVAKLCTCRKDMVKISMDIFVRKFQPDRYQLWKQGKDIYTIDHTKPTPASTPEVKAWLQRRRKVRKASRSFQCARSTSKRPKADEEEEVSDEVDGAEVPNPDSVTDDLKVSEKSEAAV
# PolyA inhibitor – polyadenylation inhibitors in yeast reporter cells, primary screen, luminescence, S. cerevisiae | S. cerevisiae SKY197-pL101 polyadenylation reporter, beta-gal luminescence; efflux-impaired pdr1/pdr3 knockout yeast; score 100 = 6 SD above DMSO | activity score, % at 12 µM | 0.02% of 300,000 active | AID 1875, 2009;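 active = lowest replicate activity score at least 50, where 100 means six control SD above control mean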;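 note: yeast exposed to compound for 9 h at 30 °C; higher score means more reporter readthrough which indicates perturbed polyadenylation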
# Numbers stand for hits; – = inactive; ? = inconclusive; · = no result given. This is a sample that favours compounds with a hit; in the whole collection about 1.5% have one here.
SMILES,Efflux pump inh,HDAC3 inhib,NALP1 yeast inh,NLRP3 yeast inh,GASC-1 inh,PolyA inhibitor
COc1ccc(C(=O)Nc2ccc(NC(=O)c3cc(OC)c(OC)c(OC)c3)cn2)cc1,–,–,–,–,–,–
C=CCNC(=O)c1ccc2nc(Cc3ccc(OC)cc3)oc2c1,–,–,·,·,–,–
c1ccc2c(c1)nc(N1CCCCC1)c1ccccc12,–,–,39,–,–,–
CN(C)c1ccc(C(=O)n2nnc3ccccc32)cc1,–,91,–,–,–,–
CN(C)c1ccc(NC(=O)COC(=O)c2ccc3c(c2)OCO3)cc1,–,33,·,–,–,·
COc1ccc(CNC(=O)COC(=O)c2ccc(OCC3CCCO3)cc2)cc1 (centres undefined),–,–,·,–,·,·
Cc1ccc(N(C(C)C(=O)O)S(=O)(=O)c2c(C)[nH]c(=O)[nH]c2=O)cc1 (centres undefined),–,–,42,–,–,–
COC(=O)CSc1nnc(CNS(=O)(=O)c2ccc(C)cc2)n1C,–,–,36,–,–,–
O=C1c2cc(O)c(O)cc2S(=O)(=O)C1c1ccccc1 (centres undefined),–,–,·,–,–,–
CCOc1ccc(N2CC(C(=O)OCC(=O)c3ccc(OC)cc3)CC2=O)cc1 (centres undefined),–,–,–,–,–,–
CC1=NN(c2ccccc2)C(=O)C1N=Nc1cccc(O)c1 (centres undefined),–,–,32,–,–,–
COc1cccc(C(=O)n2c(SC)nc3cc4c(cc32)OCCO4)c1,–,92,–,–,–,–
Cc1ccc(C(C)C)c(OCC(=O)Nc2ccccc2N2CCN(C)CC2)c1,–,–,27,–,–,–
CCCCc1nc(SCC(=O)N2CCOCC2)c2c(=O)n(C)c(=O)n(C)c2n1,–,–,–,–,–,–
Cc1ccc(C2CN=NC23CCc2ccccc2C3=O)cc1 (centres undefined),–,–,37,–,–,–
COc1ccc(NC(=O)CC2Sc3ncnn3C2=O)cc1 (centres undefined),–,–,95,–,–,–
Cc1cccc(CN2CCC(Oc3ccc(C(=O)N4CCCC4)cc3)CC2)n1,–,–,–,–,66,–
COc1cc(OC)c(C2C(C(=O)Nc3ccccc3)=C(C)Nc3ncnn32)cc1OC (centres undefined),–,?,–,–,–,–
CN(CCOC(=O)c1cccc(Br)c1)C(C)(C)C,–,–,28,–,–,–
COc1ccc(N2CC(C(=O)OCC(=O)c3ccc(C)cc3)CC2=O)cc1 (centres undefined),–,–,27,–,–,–
O=C(Nc1ccncc1)Nc1ccc(Cl)cc1Cl,–,–,30,–,–,–
NC(=O)NC(=O)CSc1nnc(-c2ccco2)n1Cc1ccccc1,–,–,–,–,50,–
O=C(NCCc1ccccc1)C(=O)NCC1OCCCN1S(=O)(=O)c1cccs1 (centres undefined),–,–,–,–,–,–
O=C(N/N=C/c1ccc(F)cc1)c1c(O)c2ccccc2[nH]c1=O,–,–,–,–,–,60
COc1ccc(-c2noc(CNC(=O)CCCN3C(=O)[C@H]4CC=CC[C@H]4C3=O)n2)cc1,–,–,–,–,–,–
CCOC(=O)c1ccc2c(c1)n(CC)c(/C=C/N(C)c1ccccc1)[n+]2CC,–,–,–,–,–,–
CC(C)(C)c1cc(C(=O)NCCN2CCCC2)cc(C(C)(C)C)c1,–,–,108,–,–,–
Fc1ccc(Br)cc1C1C=C(c2ccc(Br)cc2)Nc2ncnn21 (centres undefined),–,–,–,–,?,–
CCCNC(=O)c1ccccc1NC(=O)c1ccccc1N(C)S(=O)(=O)c1ccc(C)cc1,·,·,–,·,–,–
